Pf Dd2 inh – qHTS Primary assay for Inhibitors of Plasmodium falciparum Dd2 growth in vitro. P. falciparum Dd2 growth, SYBR Green, 72 h. Potency, µM (doses to about 28.9 µM), most hits filed as inhibitors. 120,000 tested, 4.3% active; active means well fitted inhibition curve with a large enough effect; further: nearly all actives have a fitted effect of over 65% in size
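Readout: SYBR Green fluorescence, 485 nm excitation, 535 nm emission, after ~16 h lysis at 37C. Before that, Dd2-infected red cells (2.5% hematocrit) grew 72 h with compound, 29 uM top final concentration.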
Each line names hits and unclear results; the compound was inactive in the other large screens. Many of the other results were omitted from the sample, so hits are more common in it than they were.

CCn1c2c(c(=O)n3ncc(C(=O)Nc4ccc(F)cc4Cl)c13)CN(Cc1ccc(OC)cc1)CC2	Pf Dd2 inh 11µM
Cc1cc(C(=O)N2CCCN(S(=O)(=O)c3ccccc3)CCC(=O)NCC2)nn1C	none
CN1CCc2c(sc(NC(=O)CSc3ccccc3)c2-c2nc3ccccc3s2)C1	Pf Dd2 inh 11.2µM
COc1ccc(NC(=O)c2cccn2-c2nnc(N3CCCCC3)s2)cc1Cl	none
Cc1ccccc1Nc1nnc(-c2ccc(C)c(S(=O)(=O)N3CCN(C)CC3)c2)c2ccccc12	none
COc1ccc(C2Cn3nnc(-c4nc(-c5ccc(F)cc5)no4)c3CO2)cc1 (stereo not given)	none
O=C(NC[C@H]1OC[C@@H](NCc2cnc[nH]2)[C@@H]1O)c1ccncc1	none
O=C(NCc1cc2n(n1)CCNC2)C1CCCN(c2ccccn2)C1 (stereo not given)	none
O=C(c1cccc2[nH]ccc12)N1CCCN(c2cc(-c3ccc(Cl)cc3)[nH]n2)CC1	none
O=C([C@@H]1C[C@H](F)CN1S(=O)(=O)Cc1ccccc1Cl)N1CCCCC1	none
COc1ccc(C2C(C(=O)Nc3ccccc3)=C(C)Nc3nc(-c4ccccc4)nn32)c(OC)c1 (stereo not given)	none
Cc1cccc(OCC2(CNC3CCC3)C[C@@H](O)[C@@H](O)C2)n1 (stereo not given in full)	none
OC1CC(c2cc(NCC3(c4ccccc4)CCOCC3)ncn2)C1 (stereo not given)	none
c1ccc(CN2CCC(Oc3nccnc3N3CCc4ccccc43)C2)nc1 (stereo not given)	Pf Dd2 inh 4µM
CCOc1ccc(C(=O)NCc2nc3cccnc3n2Cc2ccc(F)cc2)cc1OCC	none
COCCc1noc(CC2CCOC3(CCN(C(=O)NC(C)(C)C)CC3)C2)n1 (stereo not given)	none
CN(C)c1ccc(CN2CCC3(C2)C(=O)Nc2ccccc23)cc1 (stereo not given)	none
CCOCCn1c(=O)[nH]c2cc(C(=O)NCC(=O)N(C)C)ccc21	none
CC(=O)N[C@H]1C[C@@H](Cc2cc(CN(C)c3ccccc3)on2)C1(C)C	none
CC(=O)N1CCn2c(nn(-c3ccc(F)cc3)c2=O)C1	none
O=C(Cc1c[nH]c2ncc(-c3cccnc3)cc12)NCc1ccccc1	Pf Dd2 inh 5.6µM
COC(=O)N1CCn2ncc(C(=O)Nc3ccc(Cl)cc3Cl)c2C1	none
C=CCN(C)C(=O)C[C@@H]1c2nc(NC(=O)c3cccc(F)c3)sc2C[C@@H]2[C@](C)(CO)[C@H](O)CC[C@]21C	none
COc1ccc(F)c(CN2CCCC(O)(CN3CCC(C)CC3)C2=O)c1 (stereo not given)	Pf Dd2 inh 4µM
Cc1cnc(C(=O)N2CCCN(S(C)(=O)=O)c3ccccc32)cn1	none
O=C(NCc1cccnc1)C1c2ccccc2C(=O)N(Cc2ccccc2)C12CCCC2 (stereo not given)	none
COC(=O)c1cc2sc(C)cc2n1Cc1ccccc1	none
c1ccc(Nc2cc3c(cn2)CN(Cc2c[nH]c4ccccc24)CCN3)cc1	Pf Dd2 inh 4.5µM
O=C(CN1C(=O)NC(c2ccccc2Cl)C2=C1COC2=O)Nc1ccc(Cl)cc1 (stereo not given)	none
OC1(CN2CCCCC2)CCN(Cc2cnc(-c3ccccn3)nc2)C1 (stereo not given)	none
Cc1ccc(C2c3c(-c4ccccc4O)n[nH]c3C(=O)N2CCc2ccccc2)cc1 (stereo not given)	Pf Dd2 inh 10µM
CCOC(=O)C1CCCN(c2nc3c(S(=O)(=O)c4ccc(CC)cc4)nnn3c3ccc(Cl)cc23)C1 (stereo not given)	none
O=C1c2c(nc(CNc3ccc(F)cc3)n2Cc2ccccc2)NCCN1CCN1CCCCC1	none
COCCNC(=O)[C@@H]1CCC[C@@H](NCc2nccn2C)CN(C)C(=O)C1	none
COc1cccc(C(=O)N(C)Cc2cccc(C(F)(F)F)c2)c1	none
O=S(=O)(Cc1ccccc1)N1CC(c2nnc(-c3ccncc3)o2)C2(CCOCC2)C1 (stereo not given)	none
OCc1ccc(CN2Cc3[nH]cnc3C[C@H]2c2nc(-c3ccncc3)no2)o1	Pf Dd2 inh 14µM
Cc1nc([C@@H]2CN(C(=O)CN3CCCCCC3)C[C@H]2C(N)=O)n[nH]1	none
COC(=O)c1ccc(NC(=O)Cn2nc3n(c2=O)CCCC3)cc1	none
CNC(=O)c1cn2c(n1)CN(C(=O)c1cccnc1)CC2	none
O=C(N1CC(Oc2cccc(-c3nc(-c4ccccc4)no3)c2)C1)C1(c2ccccc2)CC1	none
N#Cc1ccc(C(=O)Nc2ccc([C@@H](O)[C@H]3COCC(=O)N3Cc3ccc(F)cc3)cc2)cc1	Pf Dd2 inh 10µM
COc1cccc(Cn2nnc(C(=O)Nc3cc(C)ccc3C)c2N)c1	none
Cc1ccc(C)c(C(=O)N2CC[C@@H]3CN(S(C)(=O)=O)[C@@H]3C2)c1	none
O=C(CN1C(=O)C2(SCC(=O)N2c2cccc(Cl)c2)c2ccccc21)NC1CCCCC1 (stereo not given)	Pf Dd2 inh 13µM
COc1ccc(C(=O)N[C@@H]2CCC[C@@H]2C(=O)NCCCN2CCOCC2)cn1	none
COC[C@@H]1CN(C(=O)c2ccc(OC)nc2OC)C[C@H]1c1ccncc1	none
C[C@@]1(NC(=O)Cc2ccccc2)OC[C@H]2CC[C@@H](C(=O)Nc3ccc(OC(F)(F)F)cc3)N2C1=O	none
COc1cccc(N2CCN(S(=O)(=O)c3cc(-c4cc(C)no4)ccc3C)CC2)c1	none
C[C@@H]1CN(Cc2nc3c(n2Cc2ccccc2)C(=O)N(CC2CC2)CCN3)C[C@H](C)O1	none
CC(C)=CC(=O)N[C@H]1C[C@@H](C(=O)N[C@H](Cc2ccccc2)C(N)=O)N(C(=O)C=C(C)C)C1	none
COc1ccccc1-c1nc2nccc(-c3cc4ccccc4o3)n2n1	none
OCCC1CN(Cc2c(F)ccc(F)c2F)CCN1C1CCCC1 (stereo not given)	none
O=C(c1ccco1)N1CC2CC(C1)[C@H]1CCCC(=O)N1C2 (stereo not given in full)	none
CC(C)c1nc2c(c(-c3ccc(O)cc3)n1)CN(Cc1ccccn1)CC2	none
O=C1N(CCc2ccccc2)CCOC12CCN(Cc1ccc(F)c(Cl)c1)CC2	none
Cc1ccc(S(=O)(=O)c2cn(Cc3cccc(C)c3)c3cc4c(cc3c2=O)OCO4)cc1	none
COc1ccc(NC(=O)C2CC(=O)N(c3n[nH]c4cccc(F)c34)C2)cc1 (stereo not given)	none
CC(=O)N1CCC([C@@H]2CN(C(=O)c3ccc(C#N)cc3)C[C@H]2CO)CC1	none
COc1ccc(-c2nc(C3CC3)nc3c2CCN(Cc2ccccc2)CC3)cc1	Pf Dd2 inh 5.01µM
O=c1ccc(CN2CCN(c3ccccc3F)CC2)cn1CC1CC1	none
O=C(CCn1cccn1)N1CC(F)(F)C[C@H]1c1nc(C2CC2)no1	none
CCc1ccc(C(=O)N2CCC(c3nc(-c4ccc(S(=O)(=O)N5CCCC5)cc4)no3)CC2)cc1	none
CCn1c2c(c(=O)n3ncc(C(=O)Nc4ccc(C(=O)OC)cc4)c13)CN(Cc1ccc(OC)cc1)CC2	Pf Dd2 inh 10µM
O=C(Nc1cccc(Cl)c1)[C@@H]1C[C@@H](c2ccc(F)cc2)N([S+](=O)([O-])c2ccccc2)C1	none
O=C(O)Cn1nc(C2CCOC2)nc1C1(c2ccccc2)CC1 (stereo not given)	none
CN1C(=O)CC[C@]2(C(=O)NC3CC3)CCCC[C@@H]12	none
O=C(CN1C(=O)NC(c2ccc(Cl)cc2)C2=C1COC2=O)Nc1cccc(F)c1 (stereo not given)	none
CC1=C[C@@H](CNC(=O)C2CCCCC2)[C@H](C(C)C)C[C@H]1CC(=O)NCc1cccnc1	none
COCCN1CCCCCC(O)c2cc(C(=O)NCCN3CCOCC3)ccc21 (stereo not given)	none

Compound activity (PubChem)
